Measurements: the supplement of paper PMC11732987, “Enantioselective OTUD7B fragment discovery through chemoproteomics screening and high-throughput optimisation” (Communications Chemistry, 2025)

Legend:
Test in all cases: log2 ratio of Biotin-Ahx-Ub-VS probe labelling (fragment/DMSO); higher = less target engagement (more negative = stronger competition), active = hit call of the paper (q ≤ 0.05, log2 ratio ≤ -1)
Conditions in all cases: compound concentration: 200 uM; treatment time: 3 h
OTUD6B = molecular target: T1, OTUD6B (UniProt Q8N6M0)
T1 sequence (whole entry): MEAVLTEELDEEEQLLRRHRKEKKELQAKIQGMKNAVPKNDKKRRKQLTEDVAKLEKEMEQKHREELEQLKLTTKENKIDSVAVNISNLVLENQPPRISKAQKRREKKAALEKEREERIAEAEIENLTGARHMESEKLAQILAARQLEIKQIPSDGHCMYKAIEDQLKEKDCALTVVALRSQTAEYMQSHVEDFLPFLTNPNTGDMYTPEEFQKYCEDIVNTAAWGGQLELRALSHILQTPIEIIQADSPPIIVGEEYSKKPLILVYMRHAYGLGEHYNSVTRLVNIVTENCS
Summary of the method: (§1)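 Fragment (200 µM) or vehicle was incubated for 3 h with triplicate HEK293T lysate samples of 495 µg, which were then treated with Biotin-Ahx-Ub-VS at 0.5 µM final for 1 h. Labelled DUBs were enriched on NeutrAvidin, digested with LysC and trypsin, and analysed by diaPASEF LC-MS/MS. Values are average log2 fragment/vehicle ratios from an unpaired t-test on global-median-normalised Spectronaut label-free quantities, using proteins with ≥2 unique peptides.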

OTUD7B = molecular target: T2, OTUD7B (UniProt Q6GQQ9)
T2 sequence (whole entry): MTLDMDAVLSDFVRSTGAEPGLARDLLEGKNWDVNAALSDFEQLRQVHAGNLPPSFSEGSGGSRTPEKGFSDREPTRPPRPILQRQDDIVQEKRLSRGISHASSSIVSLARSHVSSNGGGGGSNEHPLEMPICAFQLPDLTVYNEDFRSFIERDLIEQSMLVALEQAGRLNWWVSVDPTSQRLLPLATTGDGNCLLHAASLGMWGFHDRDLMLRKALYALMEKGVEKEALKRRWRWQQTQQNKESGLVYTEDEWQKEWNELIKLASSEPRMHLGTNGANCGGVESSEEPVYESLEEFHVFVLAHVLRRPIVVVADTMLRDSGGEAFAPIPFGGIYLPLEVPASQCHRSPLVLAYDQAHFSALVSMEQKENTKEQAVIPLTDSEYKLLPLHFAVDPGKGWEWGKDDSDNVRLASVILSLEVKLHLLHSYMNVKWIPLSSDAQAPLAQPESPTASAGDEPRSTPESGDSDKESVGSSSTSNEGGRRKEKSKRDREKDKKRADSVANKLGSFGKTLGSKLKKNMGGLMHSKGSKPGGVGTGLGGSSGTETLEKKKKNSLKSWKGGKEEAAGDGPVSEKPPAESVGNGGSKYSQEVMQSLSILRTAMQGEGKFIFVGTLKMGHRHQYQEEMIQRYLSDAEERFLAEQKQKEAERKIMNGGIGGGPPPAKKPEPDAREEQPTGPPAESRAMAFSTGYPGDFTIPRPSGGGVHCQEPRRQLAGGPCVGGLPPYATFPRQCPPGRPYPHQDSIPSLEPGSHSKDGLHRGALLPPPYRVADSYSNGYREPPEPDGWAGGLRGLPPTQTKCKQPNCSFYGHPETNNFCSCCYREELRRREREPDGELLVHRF
Summary of the method: as §1

PRPF8 = PRPF8 (UniProt Q6P2Q9)
Summary of the method: as §1

PSMD7 = molecular target: T3, PSMD7 (UniProt P51665)
T3 sequence (whole entry): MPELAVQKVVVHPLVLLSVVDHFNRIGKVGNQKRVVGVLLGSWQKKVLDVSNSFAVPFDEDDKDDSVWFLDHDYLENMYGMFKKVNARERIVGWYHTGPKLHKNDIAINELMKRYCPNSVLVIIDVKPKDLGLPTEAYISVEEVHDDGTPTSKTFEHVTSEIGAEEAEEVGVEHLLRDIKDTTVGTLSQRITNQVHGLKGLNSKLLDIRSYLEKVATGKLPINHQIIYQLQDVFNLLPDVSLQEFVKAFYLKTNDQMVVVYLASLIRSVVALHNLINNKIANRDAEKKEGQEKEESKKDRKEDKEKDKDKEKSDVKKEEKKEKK
Summary of the method: as §1

UCHL1 = UCHL1 (UniProt P09936)
Summary of the method: as §1

UCHL3 = molecular target: T4, UCHL3 (UniProt P15374)
T4 sequence (whole entry): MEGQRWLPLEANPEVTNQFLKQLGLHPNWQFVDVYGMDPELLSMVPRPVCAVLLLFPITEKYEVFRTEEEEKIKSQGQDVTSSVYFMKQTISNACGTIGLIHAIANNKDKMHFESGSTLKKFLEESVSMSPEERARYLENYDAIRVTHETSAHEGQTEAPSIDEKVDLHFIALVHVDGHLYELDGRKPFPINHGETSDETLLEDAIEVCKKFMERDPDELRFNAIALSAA
Summary of the method: as §1

UCHL5 = molecular target: T5, UCHL5 (UniProt Q9Y5K5)
T5 sequence (whole entry): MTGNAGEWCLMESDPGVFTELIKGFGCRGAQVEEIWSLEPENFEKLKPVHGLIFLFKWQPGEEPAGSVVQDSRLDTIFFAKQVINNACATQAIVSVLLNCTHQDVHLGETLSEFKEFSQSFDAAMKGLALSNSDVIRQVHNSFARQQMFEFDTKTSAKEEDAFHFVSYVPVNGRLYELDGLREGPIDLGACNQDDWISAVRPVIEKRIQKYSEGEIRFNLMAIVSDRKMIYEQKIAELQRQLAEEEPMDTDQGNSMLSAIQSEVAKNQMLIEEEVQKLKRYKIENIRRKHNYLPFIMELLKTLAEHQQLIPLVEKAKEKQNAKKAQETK
Summary of the method: as §1

USP10 = USP10 (UniProt Q14694)
Summary of the method: as §1

USP15 = molecular target: T6, USP15 (UniProt Q9Y4E8)
T6 sequence (whole entry): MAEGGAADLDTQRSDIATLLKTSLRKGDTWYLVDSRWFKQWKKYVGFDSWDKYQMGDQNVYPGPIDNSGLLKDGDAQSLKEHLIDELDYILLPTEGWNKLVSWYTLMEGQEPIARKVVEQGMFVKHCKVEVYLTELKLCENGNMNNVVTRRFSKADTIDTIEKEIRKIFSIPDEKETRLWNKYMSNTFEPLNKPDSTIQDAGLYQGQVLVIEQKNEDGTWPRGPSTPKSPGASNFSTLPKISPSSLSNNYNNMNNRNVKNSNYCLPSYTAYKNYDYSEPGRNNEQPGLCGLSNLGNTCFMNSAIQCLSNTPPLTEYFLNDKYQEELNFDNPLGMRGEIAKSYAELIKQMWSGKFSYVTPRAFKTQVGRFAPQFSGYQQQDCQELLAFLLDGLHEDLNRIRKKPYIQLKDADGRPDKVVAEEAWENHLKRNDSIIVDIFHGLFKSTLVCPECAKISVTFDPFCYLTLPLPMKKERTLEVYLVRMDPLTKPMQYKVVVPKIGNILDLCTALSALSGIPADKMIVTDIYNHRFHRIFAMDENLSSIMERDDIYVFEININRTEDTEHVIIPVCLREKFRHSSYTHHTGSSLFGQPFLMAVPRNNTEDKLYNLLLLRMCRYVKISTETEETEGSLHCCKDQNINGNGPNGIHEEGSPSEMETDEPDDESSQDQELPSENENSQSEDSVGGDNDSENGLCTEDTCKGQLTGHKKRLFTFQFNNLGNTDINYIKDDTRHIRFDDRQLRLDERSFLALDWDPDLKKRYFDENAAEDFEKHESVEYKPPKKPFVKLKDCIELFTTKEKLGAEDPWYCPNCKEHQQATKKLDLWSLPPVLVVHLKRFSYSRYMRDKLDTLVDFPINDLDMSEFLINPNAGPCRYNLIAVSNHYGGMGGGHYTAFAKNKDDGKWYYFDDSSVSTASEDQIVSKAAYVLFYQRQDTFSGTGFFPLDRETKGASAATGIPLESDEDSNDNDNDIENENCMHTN
Summary of the method: as §1

USP16 = USP16 (UniProt Q9Y5T5)
Summary of the method: as §1

Measured: log2 ratio of Biotin-Ahx-Ub-VS probe labelling

Sequence of USP16 (Q9Y5T5 whole entry, looked up): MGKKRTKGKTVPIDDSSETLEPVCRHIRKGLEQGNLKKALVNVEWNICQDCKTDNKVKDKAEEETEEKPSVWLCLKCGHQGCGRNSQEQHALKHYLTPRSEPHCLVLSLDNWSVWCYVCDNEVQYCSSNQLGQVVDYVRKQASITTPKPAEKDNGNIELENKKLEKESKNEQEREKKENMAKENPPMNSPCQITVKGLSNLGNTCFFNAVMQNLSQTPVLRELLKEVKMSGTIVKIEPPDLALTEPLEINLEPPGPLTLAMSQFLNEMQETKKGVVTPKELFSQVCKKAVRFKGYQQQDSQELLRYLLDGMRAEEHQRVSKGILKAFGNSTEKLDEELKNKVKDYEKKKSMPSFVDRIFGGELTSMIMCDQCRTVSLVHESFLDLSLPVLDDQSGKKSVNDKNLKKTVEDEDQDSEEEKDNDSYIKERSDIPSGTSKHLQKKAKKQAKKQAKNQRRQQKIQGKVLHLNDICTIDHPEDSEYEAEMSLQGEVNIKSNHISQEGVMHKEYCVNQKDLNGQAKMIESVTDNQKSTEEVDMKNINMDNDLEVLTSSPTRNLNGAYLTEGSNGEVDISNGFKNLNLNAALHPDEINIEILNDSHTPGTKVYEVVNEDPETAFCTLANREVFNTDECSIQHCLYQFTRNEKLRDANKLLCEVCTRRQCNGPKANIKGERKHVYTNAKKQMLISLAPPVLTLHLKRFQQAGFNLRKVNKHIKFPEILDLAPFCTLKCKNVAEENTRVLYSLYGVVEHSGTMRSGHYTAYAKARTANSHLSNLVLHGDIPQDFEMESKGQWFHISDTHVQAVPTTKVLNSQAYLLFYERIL
Sequence of USP10 (Q14694 whole entry): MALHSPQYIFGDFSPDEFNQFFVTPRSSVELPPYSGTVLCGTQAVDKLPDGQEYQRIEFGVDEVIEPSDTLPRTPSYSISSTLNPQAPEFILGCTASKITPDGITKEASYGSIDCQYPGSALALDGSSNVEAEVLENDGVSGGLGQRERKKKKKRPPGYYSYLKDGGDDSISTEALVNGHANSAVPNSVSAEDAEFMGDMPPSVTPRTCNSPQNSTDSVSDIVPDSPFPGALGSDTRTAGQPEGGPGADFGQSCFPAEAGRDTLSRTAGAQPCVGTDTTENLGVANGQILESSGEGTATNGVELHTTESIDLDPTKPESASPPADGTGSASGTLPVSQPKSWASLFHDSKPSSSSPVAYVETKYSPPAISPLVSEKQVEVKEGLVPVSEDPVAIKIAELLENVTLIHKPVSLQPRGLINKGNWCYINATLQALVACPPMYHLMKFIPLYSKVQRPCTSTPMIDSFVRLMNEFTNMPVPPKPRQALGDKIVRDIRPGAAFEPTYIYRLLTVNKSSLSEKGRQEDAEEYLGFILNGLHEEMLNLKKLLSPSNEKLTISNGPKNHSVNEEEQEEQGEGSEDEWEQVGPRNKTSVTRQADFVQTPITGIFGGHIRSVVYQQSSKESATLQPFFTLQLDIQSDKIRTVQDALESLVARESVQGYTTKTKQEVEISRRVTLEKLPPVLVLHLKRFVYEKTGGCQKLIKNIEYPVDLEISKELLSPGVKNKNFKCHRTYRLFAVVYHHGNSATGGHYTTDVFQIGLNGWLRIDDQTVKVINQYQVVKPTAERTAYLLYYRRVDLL
Sequence of UCHL1 (P09936 whole entry, looked up): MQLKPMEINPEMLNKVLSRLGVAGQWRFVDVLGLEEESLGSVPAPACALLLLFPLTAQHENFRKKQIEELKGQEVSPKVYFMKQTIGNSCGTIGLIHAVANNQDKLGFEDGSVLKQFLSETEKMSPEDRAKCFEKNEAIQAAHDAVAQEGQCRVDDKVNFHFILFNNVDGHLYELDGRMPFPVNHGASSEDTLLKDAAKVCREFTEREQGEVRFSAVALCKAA

Cc1ccccc1OCC(=O)N1CCN(C(=O)CCl)CC1
active: UCHL1 -1.52
inactive: OTUD6B -0.157 | OTUD7B -0.203 | PRPF8 0.281 | PSMD7 0.113 | UCHL3 0.461 | UCHL5 -0.137 | USP10 -0.173 | USP15 -0.416 | USP16 -0.973
